Consider twelve molecules from PubChem BioAssay AID2711 (National Center for Advancing Translational Sciences (NCATS), 2010).

Each structure is given as a SMILES string. This is one part of the list. Records with an inconclusive call do not appear. Values without a mark were called inactive. Calls of active or inactive are those of the source. The call rests on the fitted dose curve; in most records, active means well fitted inhibition curve with a large enough effect; inconclusive means small, poorly fitted or top-dose-only effect; inactive means no such curve, though single readings can be large or run the other way.
On the % scale 0 is the no-effect control and ±100 the full control effect; potency means the concentration at half of the fitted maximal effect.

A short description of the assay: Counterscreen for RECQ1 Inhibitors: ADP Fluorescence Polarization Displacement Assay. Further: nearly all actives have a fitted effect of over 45% in size. As to conditions: series mostly up to 228 µM; activity change, negative = inhibition: at the top concentration. The source says:
In order to gain further insight into the mode of action of the RECQ1 screening hits, we have profiled them in a set of miniaturized fluorescence polarization assays designed to report on compounds which competitively displace either co-substrate (ATP or DNA). The appropriate fluorescently-labeled probe was used: BODIPY Texas Red-labeled ADP was expected to be competed off by ATP-competitive inhibitors, while single-TAMRA labeled forked-duplex or short single-stranded DNA molecules served as probes for DNA-competitive compounds.
Three uL of reaction buffer (25 mM Tris-HCl (pH 8.0), 5 mM NaCl, 2 mM MgCl2, 1mM DTT, 0.01% Tween- 20, and 2.5 ug/ml poly(dI-dC), containing 300 nM RECQ1 and 500 nM BODIPY Texas Red-ADP (Invitrogen) were dispensed into a 1536-well Greiner black assay plate via solenoid-valve based nanoliter dispensers; 500 nM BODIPY Texas Red-ADP without RECQ1 protein served as a fully-displaced control. Compounds (23 nl each in columns 5-48) were transferred via a Kalypsys pintool equipped with a 1536-pin array. The plates were incubated for 15 min at room temperature and were then transferred into a ViewLux high-throughput CCD imager, where the endpoint fluorescence polarization was measured using 525 nm excitation and 598 nm emission protocol.
On to `O=C(NC(Cc1ccccc1)C(=O)N1CCCC1C(=O)O)c1ccccc1` (configuration not stated), for which the “activity change, negative = inhibition” value is -0.948%.

With `O=C(O)CCn1c(SCc2cc(=O)n3ccccc3n2)nc2ccsc2c1=O`, the “activity change, negative = inhibition” value was 0.643%.

`c1ccc(CSc2nnc(-c3ccco3)c(-c3ccco3)n2)cc1`: the Potency is 50.1 µM (active).

With `O=C(N/N=C/c1sc(N2CCCCC2)nc1-c1cccs1)c1cccnc1`, the “activity change, negative = inhibition” value was 59.1% [at 91.9 µM].

Turning to `O=C(OCC1O[C@@H](OC(=O)c2cc(O)c(O)c(O)c2)[C@@H](OC(=O)c2cc(O)c(O)c(O)c2)[C@@H](OC(=O)c2cc(O)c(O)c(O)c2)[C@@H]1OC(=O)c1cc(O)c(O)c(O)c1)c1cc(O)c(O)c(O)c1` (some centres not stated), the “activity change, negative = inhibition” value is -12.5% [at 91.9 µM].

For the molecule `CC(C)C1N=C2c3ccccc3N=C(SCC(=O)c3ccc(O)c(O)c3)N2C1=O` (configuration not stated), the “activity change, negative = inhibition” value is -10.2% [at 91.9 µM].

Regarding `O=C(NC(Cc1c[nH]c2ccccc12)C(=O)O)/C(=C/c1ccco1)NC(=O)c1ccccc1` (configuration not stated), the “activity change, negative = inhibition” value is 8.72%.

Consider `CC(=O)Nc1ccc(Nc2c3ccccc3nc3ccccc23)cc1`, for which the “activity change, negative = inhibition” value is 34.5% [at 91.9 µM].

Regarding `O=C(NCc1ccccc1)C1=C[C@@H](C2CCCCC2)C[C@@H](OCc2ccc(CO)cc2)O1`, the “activity change, negative = inhibition” value is -3.38% [at 91.9 µM].

`CC1Cc2ccccc2N1C(=O)CSc1nnc(-c2ccc(S(=O)(=O)N3CCCC3)cc2)n1C` (configuration not stated): the “activity change, negative = inhibition” value was 3.82%.

As for `COc1cc(C2C(C(=O)c3ccc(C)o3)=C(O)C(=O)N2CCc2ccccc2)ccc1O` (configuration not stated), the “activity change, negative = inhibition” value is 6.79%.

For the molecule `O=C(CCn1nnc2ccccc2c1=O)N[C@@H](Cc1c[nH]c2ccccc12)C(=O)O`, the “activity change, negative = inhibition” value was 6.93%.
